This is a sample that favours compounds with a hit; in the whole collection about 27% have one here.
CYP2C19 inh – inhibitors of human CYP2C19. P33261. CYP2C19 Supersomes, luciferin-H EGE luminescence, 30 min. inhibition, % at 5 µM. 21% of 96,000 active;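 active = CYP2C19 inhibition above a set limit at 5 µM in the primary screen, cut at about 50% in these data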;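 also: plate controls were negative control wells for no effect and 2.5 mM tranylcypromine positive control for full effect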
CYP2C9 inh – blocks human cytochrome P450 2C9; P11712; AID 777; CYP2C9 Supersomes, luciferin-H conversion, luminescence; inhibition, % at 5 µM; 20% of 96,000 active;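 active = blocking of liver enzyme CYP2C9 beyond about 50% at 5 µM, limit read from the data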
PTK2B oligo ant – blocks oligomerization of human Pyk2 in cells; Q14289; z-score (the deposit names both 25 µM and 10 µM); 0.83% of 99,000 active; Q293 cells, Pyk2 FERM NanoBiT luminescence; stronger effect = lower value; AID 1347419;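 active = Z-score of -3 or lower, scaled per plate to the spread of control and sample wells; inactive = z-score above -3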;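 also: negative z-score means lost luminescence so less FERM oligomerization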
CYP2C19 activ – increases human CYP2C19 enzyme activity; P33261; recombinant CYP2C19, luciferin-H EGE luminescence; stronger effect = higher value; 0 = fully inhibited enzyme, 1 = untreated enzyme; activation factor at 5 µM; 96,000 tested, under 10 active;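 active = activation factor of at least 2 at 5 µM in the primary screen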;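 also: 0 = wells with 2.5 mM tranylcypromine and 1 = vehicle-only wells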
CYP2C9 act – activators of human CYP2C9; activation factor at 5 µM; 1.4% of 96,000 active; P11712; recombinant CYP2C9, luciferin-H conversion, luminescence; stronger effect = higher value; factor 1 = untreated enzyme, 0 = blocked;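 active = activation factor of 2 or more for CYP2C9 at a 5 µM dose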;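 also: 0 = sulfaphenazole-blocked wells and 1 = vehicle-only wells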
Cav3 T inh – human Cav3.2 channel inhibition, primary screen. B-score at 10 µM. Cav3.2-expressing cells, Fluo-4 calcium fluorescence FDSS; stronger effect = lower value. AID 449739. 4% of 100,000 active. O95180;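 active = single-dose well whose peak fluorescence ratio is a statistical outlier from its plate by either plate-standardised score or position-corrected B-score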
An asterisk follows results filed as active; · = not tested or not shown.

SMILES	CYP2C19 inh	CYP2C9 inh	PTK2B oligo ant	CYP2C19 activ	CYP2C9 act	Cav3 T inh
CC(=O)N1C(c2ccccc2)CC(=O)OC1c1ccc2c(c1)OCO2 (stereo not drawn)	69*	14	-0.64	0.3	0.9	2.5
Cc1ccc(C(C(=O)NC2CCCCC2)N(C(=O)c2csnn2)C2CCCC2)o1 (stereo not drawn)	37	32	-1.3	0.6	0.7	0.45
COc1ccc(NC(=O)c2ccc(CNc3c(NC4CCCCC4)c(=O)c3=O)cc2)c(OC)c1	15	70*	·	0.9	0.3	-0.31
Cc1ccccc1S(=O)(=O)Cc1ccc(C(=O)O)o1	-16	-13	0.36	1.2	1.1	1.2
O=C(CSc1nc2ccccc2s1)N1c2ccccc2Sc2ccc(Cl)cc21	-4	37	0.27	1	0.6	·
CCCCOC(=O)C1CCCC(C(=O)OCCCC)N1 (stereo not drawn)	18	23	0.22	0.8	0.8	0.023
COc1ccc(NC(=O)CCC2CCCC2)cc1OC	95*	28	0.3	0.1	0.7	0.098
N#CC1=C(N)Nc2ncnn2C1c1ccc(F)cc1 (stereo not drawn)	·	·	0.15	·	·	·
COc1ccc(N2CCN(c3ncccn3)CC2)cc1	92*	24	-0.22	0.1	0.8	0.64
CCOC(=O)C1CCCN(C(=O)c2cnn3c(C(F)F)cc(-c4ccc(C)cc4)nc23)C1 (stereo not drawn)	28	73*	-0.96	0.7	0.3	0.56
Cc1ccccc1OCCNC(=O)c1ccccc1Sc1ccccc1C#N	50	30	-1.8	0.5	0.7	-5.5*
Cc1nn(C)cc1CNC(=O)Nc1ccc(Cl)c(Cl)c1	41	12	-0.14	0.6	0.9	0.06
CCCCn1nc2cc(C(=O)NC3CCc4ccccc43)ccc2c1OCC (stereo not drawn)	18	56*	·	0.8	0.4	-0.79
COc1ccccc1OCc1ccc(C(=O)Nc2ccncc2)o1	100*	98*	-0.14	0	0	-0.099
COc1ccc(C(=O)Cn2c3ccccc3n3nc(CCC(=O)O)c(=O)nc23)cc1OC	31	-11	1.6	0.7	1.1	0.28
Cc1ccc(NC(=O)c2ccc(CSc3nccc(C)n3)cc2)cc1	32	64*	-0.19	0.7	0.4	-0.29
CC(=O)Nc1ccc(S(=O)(=O)NCc2csc(C)n2)cc1	·	·	0.37	·	·	-0.081
CC(=O)CC1(O)C(=O)N(Cc2ccccc2)c2ccccc21 (stereo not drawn)	36	13	0.28	0.6	0.9	0.58
Cc1ccc(O)c(C2=NOC(O)(C(F)(F)C(F)F)C2)c1 (stereo not drawn)	84*	53*	0.35	0.2	0.5	-1.4
CCOC(=O)c1c(NC(=O)CSc2nc3c(c(=O)n(C)c(=O)n3C)n2CC)sc(C)c1C	52*	90*	0.74	0.5	0.1	·
CCOC(=O)C(NCc1ccc2c(c1)OCO2)(NC(=O)CC)C(F)(F)F (stereo not drawn)	97*	88*	0.39	0	0.1	-0.0099
CCOc1cccc2cc(-c3cn4cc(C)ccc4n3)c(=O)oc12	4	-54	-0.2	1	1.5	0.47
CSc1ccc(-c2nc(CSCC(=O)NCCCN3CCOCC3)c(C)o2)cc1	56*	29	0.65	0.4	0.7	2.2
Clc1ccc(CSc2nnc(-c3ccncc3)o2)c(Cl)c1	81*	70*	0.54	0.2	0.3	-0.2
CC(C)CCNC(=O)C1CCCN1C(=O)NC1CCCCC1 (stereo not drawn)	·	·	-1.1	·	·	0.15
SMILES	CYP2C19 inh	CYP2C9 inh	PTK2B oligo ant	CYP2C19 activ	CYP2C9 act	Cav3 T inh
C=CCn1c(NC(=O)c2ccco2)c(S(=O)(=O)c2ccccc2)c2nc3ccccc3nc21	21	66*	·	0.8	0.3	·
O=C(Nc1ccc(OCC(F)(F)C(F)F)c(C(F)(F)F)c1)c1ccccc1O	26	-29	-2.5	0.7	1.3	-0.014
CCC(=O)Nc1cccc(NC(=O)c2ccc(C)c([N+](=O)[O-])c2)c1	13	-19	1.2	0.9	1.2	1.3
O=C(c1ccc(=O)n(Cc2ccc(Cl)c(Cl)c2)c1)N1CCOCC1	38	24	-0.05	0.6	0.8	0.82
COC(=O)c1[nH]c2ccccc2c1NS(=O)(=O)c1ccc(F)c(C)c1	93*	48	-0.98	0.1	0.5	-2.3
CCCc1cc(=O)oc2cc(Oc3ncccn3)ccc12	88*	37	0.98	0.1	0.6	0.067
Cc1nn(-c2nc3ccccc3s2)c(C)c1Oc1ccccc1O	·	·	-2.8	·	·	0.11
Cc1csc(Sc2nc3c(c(=O)[nH]c(=O)n3C)n2CCCc2ccccc2)n1	-3	8	0.61	1	0.9	-0.058
O=C(COc1ccc(Cl)cc1Cl)N1CCCN(C(=O)COc2ccc(Cl)cc2Cl)CC1	37	-48	0.43	0.6	1.5	-4.6*
CCS(=O)(=O)N1Cc2ccccc2CC1C(=O)OCC(=O)Nc1ccc(SC(F)F)cc1 (stereo not drawn)	78*	93*	0.22	0.2	0.1	-1.9
COc1ccc(Cl)cc1-c1nc(-c2ccncc2)no1	79*	38	0.4	0.2	0.6	-1.1
COc1ccccc1C1(CC(=O)N2CCCCC2)CCOC(C(C)C)C1 (stereo not drawn)	50*	34	-0.37	0.5	0.7	·
CCN(CC)c1ccc(NC(=O)c2cc(OC)cc(OC)c2)c(C)c1	24	-87	-1.8	0.8	1.9	·
CC1CN(Cc2cc(=O)n3ccsc3n2)CC(C)O1 (stereo not drawn)	6	8	0.52	0.9	0.9	0.15
CCC(Sc1nncn1C)C(=O)Nc1ccccc1OC (stereo not drawn)	-19	-24	0.33	1.2	1.2	-0.0083
CC(=O)N1CCN(c2ccc(Nc3nc(C)nc4c3oc3ccccc34)cc2)CC1	·	·	-0.19	·	·	0.18
CN1CCCc2cc3c(C(F)(F)F)cc(=O)oc3nc21	14	10	0.68	0.9	0.9	·
CN1C2CCC1/C(=C\c1ccccc1)C(=O)/C2=C\c1ccccc1	40	-124	-1.2	0.6	2.2*	-0.34
CC(=O)NS(=O)(=O)c1cccnc1Nc1cccc(Cl)c1	9	50*	1.4	0.9	0.5	-0.0018
COc1ccc(C(c2nnnn2CS(=O)(=O)c2ccc(C)cc2)N2CCN(Cc3ccccc3)CC2)cc1 (stereo not drawn)	·	·	0.98	·	·	-0.55
O=C(OCC(=O)N1CCN(C(=O)c2ccco2)CC1)c1ccccc1C(=O)c1ccccc1	14	18	-0.94	0.9	0.8	1.1
COc1ccccc1C1CN(c2ccc(F)cc2F)N=C1c1cccs1 (stereo not drawn)	70*	91*	-1.6	0.3	0.1	-0.3
COc1ccc(C2C(C#N)=C(C)NC3=C2C(=O)CC(C)(C)C3)c(OC)c1 (stereo not drawn)	13	39	-2.4	0.9	0.6	1.4
OC(COc1ccc2ccccc2c1)CN1CCN(c2ccc(F)cc2)CC1 (stereo not drawn)	51*	-2	·	0.5	1	-0.57
COc1cccc(C2CC(c3ccccc3)n3ncnc3N2)c1 (stereo not drawn)	51*	24	·	0.5	0.8	-0.095
COc1ccc(CCN(C(=O)C(F)(F)F)C(C(=O)NC2CCCCC2)c2ccc(C)s2)cc1OC (stereo not drawn)	0	36	0.35	1	0.6	-0.14
Cc1ccc(NC(=O)c2ccc3ccccc3n2)nc1	16	29	-0.62	0.8	0.7	-0.58
Cc1ccc(-c2nnc(-c3ccccc3)o2)cc1	·	·	-0.01	·	·	-0.71

Source: PubChem (several laboratories)
